# Data as given in the supplement of paper PMC6555819.
# How the values were obtained:
# Experiment in all cases: PBM binding z-score (relative to random genomic background probes); higher = stronger binding; sequences stand for … in GC…GCGATTGACAGCGTAGAATGAAGG
# [1] = test system: FXR:RXRa (NR concentration 270 nM, RXRa partner concentration 90 nM)
# In short: (§1)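 Binding z-scores take random background probes as their reference. They come from custom Agilent 4×180K protein-binding microarrays incubated 1 h with ligand-free nuclear receptor dimers, with antibodies against each partner (one per run) detecting binding. Scanned fluorescence was regression-normalized.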
# [2] = test system: LXRa:RXRa (NR concentration 270 nM, RXRa partner concentration 90 nM)
# In short: as §1
# [3] = test system: LXRa homodimer (NR concentration 270 nM)
# In short: as §1
# [4] = test system: LXRb:RXRa (NR concentration 270 nM, RXRa partner concentration 90 nM)
# In short: as §1
# [5] = test system: LXRb homodimer (NR concentration 270 nM)
# In short: as §1
# [6] = test system: PPARa:RXRa (NR concentration 270 nM, RXRa partner concentration 90 nM)
# In short: as §1
# [7] = test system: PPARg:RXRa (NR concentration 180 nM, RXRa partner concentration 90 nM)
# In short: as §1
# [8] = test system: PPARg:RXRa 270nM:90nM, anti-RXR (NR concentration 270 nM, RXRa partner concentration 90 nM)
# In short: as §1
# [9] = test system: PPARg:RXRa 30nM:10nM, anti-RXR (NR concentration 30 nM, RXRa partner concentration 10 nM)
# In short: as §1
# [10] = test system: PPARg:RXRa 90nM:30nM, anti-RXR (NR concentration 90 nM, RXRa partner concentration 30 nM)
# In short: as §1
# [11] = test system: PPARg:RXRa DBDmut IVT, anti-RXR (DBD mutation: RXRa K156A/R161A, NR concentration 270 nM, RXRa partner concentration 90 nM)
# In short: as §1
# [12] = test system: PPARg:RXRa IVT, anti-PPARg (NR concentration 270 nM, RXRa partner concentration 90 nM)
# In short: as §1
# [13] = test system: PPARg DBDmut:RXRa IVT, anti-PPARg (DBD mutation: PPARg1 K132A/R137A, NR concentration 270 nM, RXRa partner concentration 90 nM)
# In short: as §1
# [14] = test system: PPARg DBDmut IVT, anti-PPARg (DBD mutation: PPARg1 K132A/R137A, NR concentration 270 nM)
# In short: as §1
# [15] = test system: PPARg homodimer (NR concentration 180 nM)
# In short: as §1
# [16] = test system: PXR:RXRa (NR concentration 270 nM, RXRa partner concentration 90 nM)
# In short: as §1
# [17] = test system: PXR homodimer (NR concentration 270 nM)
# In short: as §1
# [18] = test system: RARa:RXR (NR concentration 270 nM, RXRa partner concentration 90 nM)
# In short: as §1
# [19] = test system: RARa homodimer (NR concentration 270 nM)
# In short: as §1
# [20] = test system: RARb:RXRa (NR concentration 270 nM, RXRa partner concentration 90 nM)
# In short: as §1
Sequence,PBM binding z-score [1],PBM binding z-score [2],PBM binding z-score [3],PBM binding z-score [4],PBM binding z-score [5],PBM binding z-score [6],PBM binding z-score [7],PBM binding z-score [8],PBM binding z-score [9],PBM binding z-score [10],PBM binding z-score [11],PBM binding z-score [12],PBM binding z-score [13],PBM binding z-score [14],PBM binding z-score [15],PBM binding z-score [16],PBM binding z-score [17],PBM binding z-score [18],PBM binding z-score [19],PBM binding z-score [20]
AACTCTAGGTAACAAGTTCAGTGAAAGAGAGGAC,0.335,0.477,0.364,0.379,-0.166,1.58,1.32,1.72,0.492,1.31,3.33,2.65,0.517,0.445,0.677,1.37,1.37,0.703,0.522,1.4
CCTGCTAGGTCATGGTCTGCTAATCTACAGTATG,3.19,2.35,0.138,1.97,-0.218,3.4,2.18,3.48,1.08,2.49,4.68,3.6,0.818,-0.517,0.597,1.33,-0.00693,2.22,-0.00634,3.87
GATCGGAGGACAAGGTCAGAGCTTTGTCCGTAGA,1.55,1.42,-0.502,0.993,-1.3,2.42,1.07,2,-0.141,1.17,-0.00086,0.881,-0.747,-1.99,0.29,1.76,-0.362,2.03,-0.62,3.47
CCTACTGGGCCACAGGTCATTGATTCCAATGCTC,1.51,1.55,1.48,2.12,0.443,4.11,8.34,7.57,6.11,7.68,4.78,5.99,-0.262,-0.356,1.06,1.75,0.334,2.03,-0.37,2.26
AGAACGAGGGGACGCTGAGTTGATAGCAGAGTAG,-0.308,-0.353,-0.679,-0.522,-0.449,-0.232,0.607,0.0813,-0.0641,-0.258,1.17,0.723,0.599,0.498,-0.427,-0.245,0.132,-0.589,-0.633,0.334
CGTCAAAGTTCAAGGTAACATAACAGAAAGCAGC,6.08,5.39,2.7,3.37,1.22,4.67,4.56,5.16,2.16,3.9,0.0346,2.06,0.987,0.494,2.78,4.26,2.87,3.65,1.23,5.13
CGTCAAAGTTCAACGAAGGTAACGTAAAGCACGC,5.82,5.6,2.79,3.6,1.02,4.68,4.43,4.94,2.06,4.07,0.66,1.92,0.175,0.224,2.37,4.52,2.37,3.37,0.936,5.18
GCTTACGGTTCAAAGGTTATAGCATGAATAGAAT,4.43,4.34,0.505,4.04,-0.0859,5.44,4.71,5.6,2.92,5.08,-0.685,0.999,0.711,0.999,0.99,4.71,0.601,6.22,0.458,2.33
CTACCAACGTGAACAAGGTCGTTGATTACTATTC,0.409,0.657,0.667,1.48,0.184,1.22,0.42,0.167,-0.0638,0.0634,0.278,0.249,0.577,1.06,0.913,1.72,1,1.4,0.795,0.631
GCCGCTAGGTCAACTGATGGTCAGCTAAAGCTCG,3.97,3.16,0.212,1.89,-0.472,3.71,2.44,3.07,0.658,1.82,4.39,3.8,-0.418,-0.213,1.56,1.55,-0.4,3.04,0.102,4.35
TCTAGTTGGTAAAAGGTCACACACTCGAAATGCG,5.62,5.67,4.26,5.25,1.91,5.95,8.69,8.46,8.09,9.72,3.1,5.1,1.72,2.8,5.34,5.37,2.68,6.35,5.12,4.93
ATCGAAAGGTCGAGGTGAGCATAGAGAAAGGGAA,4.16,3.42,-0.0507,2.7,0.363,4.61,3.46,3.8,1.66,2.84,0.593,2.74,0.675,0.756,1.39,2.2,-0.0822,3.17,0.169,4.27
CCTGCTAGGACATGGTCAGCTAATCTACAGTATG,-0.435,-0.686,-0.63,-0.793,-0.639,-1.84,0.246,-0.764,-0.445,-0.928,0.152,-0.597,-0.458,-0.543,-0.902,-0.794,-0.746,-0.925,-0.734,0.0895
ATACCAAGGTGATCGTGAGGTCGCTGATACTAAC,1.23,0.653,0.154,0.766,-0.474,1.15,0.701,0.558,-0.172,0.198,0.629,1.43,0.343,0.406,0.832,1.86,0.225,1.66,-0.0146,1.43
